# Compound activity as filed in PubChem BioAssay.
# VP16 counter: counter-screen for ROR gamma inhibitors: Gal4-VP16 reporter | Drosophila S2 Gal4-VP16 UAS-luciferase, luminescence, 20 h | Potency, µM (series often up to 53.6 µM), for the others: at the highest dose activity, negative = inhibition, most hits filed as inhibitors | 3.5% of 310,000 active | AID 2546;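 further: Gal4-VP16 expression switched on by copper sulfate through the metallothionein promoter; nearly all actives have a fitted effect of over 50% in size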
# DT40 TDP1 CPT: growth inhibition of DT40 Tdp1-/-;hTDP1 cells with camptothecin (screen for TDP1 inhibitors); chicken DT40 Tdp1-/-;hTDP1 cells + 20 nM CPT, ATP luminescence, 48 h; Potency, µM (titrated, usually from 46.2 µM), inactives show at the top dose activity change, negative = growth inhibition, most hits filed as inhibitors; 12% of 420,000 active; further: nearly all actives have a fitted effect of over 55% in size
#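 Cell growth measured by CellTiter-Glo luminescence after a minimum 48 h, 37 C compound exposure with 20 nM CPT in Tdp1-knockout DT40 cells stably expressing hTDP1, seeded 400/well; qHTS titration format.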
# TDP1 cell noCPT: qHTS for Inhibitors of human tyrosyl-DNA phosphodiesterase 1 (TDP1): qHTS in cells in absence of CPT; 15% of 420,000 active; DT40 Tdp1-/- hTDP1 cells, no CPT, ATP luminescence, 48 h; AID 686978, 2013; Potency, µM (doses to about 46.2 µM), inactives show at the highest dose activity change, negative = growth inhibition, usual class: inhibitors; further: nearly all actives have a fitted effect of over 55% in size
#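 DT40 Tdp1-/-;hTDP1 cells, no CPT (DMSO vehicle only), 400 cells/well; compounds pin-transferred; ≥48 hr, 37 °C; CellTiter-Glo 30 min RT dark, luminescence read.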
# RORgamma inh: blocks mouse ROR gamma transcriptional activity. Drosophila S2 Gal4-RORgamma UAS-luciferase reporter, 20 h. 5.4% of 310,000 active. Potency, µM (series often up to 53.6 µM), without a hit: at the highest dose activity change, negative = inhibition, most hits filed as inhibitors. P51450; further: nearly all actives have a fitted effect of over 60% in size
#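 Luciferase reporter read in Schneider cells carrying Gal4-RORγ (mouse) and UAS-Photinus luciferase; cells given compound 1 h before 700 uM copper sulfate induction, then incubated 20 h at ambient temperature.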
# TDP1 block: TDP1 (human) enzyme inhibition | recombinant TDP1, AlphaScreen DNA substrate cleavage | Potency, µM (top dose mostly 130 µM), for inactives: at the highest dose activity change, negative = inhibition, hits mostly inhibitors | 0.28% of 350,000 active | AID 485290; further: nearly all actives have a fitted effect of over 40% in size
# Target sequence (Q9NUW8 whole entry, looked up): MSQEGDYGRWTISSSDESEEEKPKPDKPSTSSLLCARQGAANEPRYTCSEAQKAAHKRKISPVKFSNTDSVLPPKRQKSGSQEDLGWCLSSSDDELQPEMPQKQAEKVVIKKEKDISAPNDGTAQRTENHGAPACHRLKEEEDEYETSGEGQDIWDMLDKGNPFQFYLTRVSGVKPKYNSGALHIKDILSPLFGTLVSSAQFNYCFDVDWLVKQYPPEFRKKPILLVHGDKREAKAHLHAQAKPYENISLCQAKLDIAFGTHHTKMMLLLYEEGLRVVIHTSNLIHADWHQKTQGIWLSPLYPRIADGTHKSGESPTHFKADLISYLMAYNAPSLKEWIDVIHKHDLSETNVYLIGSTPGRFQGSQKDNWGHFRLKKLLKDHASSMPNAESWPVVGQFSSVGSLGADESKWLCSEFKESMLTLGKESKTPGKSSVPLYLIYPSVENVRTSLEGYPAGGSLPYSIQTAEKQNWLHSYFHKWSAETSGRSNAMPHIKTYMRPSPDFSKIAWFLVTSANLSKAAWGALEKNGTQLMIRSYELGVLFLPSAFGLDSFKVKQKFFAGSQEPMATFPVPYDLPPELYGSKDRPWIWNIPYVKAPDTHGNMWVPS
#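 Signal: AlphaScreen proximity between streptavidin donor and anti-FITC acceptor beads on intact substrate. Reaction: Tdp1 1 nM, substrate 15 nM final, 5 min RT after 15 min compound preincubation.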
# * marks the source's active call; other numbers are inactive results; ? = inconclusive; . = no result given; ! = a repeat was not active; [ ] = dose if it differs, or a comment. Rows were chosen to be rich in hits. Some 19% of all compounds tested hit in one or more screens of this group. The call rests on the fitted dose curve; in most records, active means well fitted curve in the direction sought with a large enough effect; inconclusive means small, poorly fitted or top-dose-only effect, or another doubt; inactive means no such curve, though single readings can be large; an effect the other way counts as inactive or inconclusive. On the % scale 0 is the no-effect control and ±100 the full control effect; potency means the concentration at half of the fitted maximal effect.
SMILES,VP16 counter,DT40 TDP1 CPT,TDP1 cell noCPT,RORgamma inh,TDP1 block
COc1ccccc1NC(=O)N(Cc1ccc2c(c1)OCO2)C1CCN(Cc2ccccc2)CC1,.,4.6µM*,5.2µM*,.,1%
CC12CCC(=O)C=C1CCC1C2CCC2(C)C(O)CCC12 (centres undefined),0%,23µM*,?,-3%,0%
COc1ccc(CNC(=O)CSCc2cnn(-c3ccccc3)c2-n2cccc2)cc1OC,.,15µM*,13µM*,.,8%
O=C1NC(=O)C(=Cc2csc3ccccc23)C(=O)N1,5%,16µM*,18µM*,40%,.
Clc1ccc(CCNCc2ccncc2)c(Cl)c1,-4%,?,-27%,-2%,.
COC(=O)C1=C(c2cc3ccccc3o2)C[C@@H]2CC[C@H]1N2C(=O)N1CCC(C)CC1,.,4.6µM*,2.9µM*,.,.
COc1ccccc1-n1c(-c2ccccc2Br)nc2ccccc2c1=O,-1%,23µM*,18µM*,0%,.
CCOc1ccc(N2C(=O)/C(=C\c3cccs3)C(=O)NC2=S)cc1,1%,?,?,-31%,4%
CC[N+]12CCC(CC1)C(C(O)(c1ccccc1)c1ccccc1)C2 (centres undefined),-25%,-13%,-8%,-1%,1%
Cn1c(O)c(/C=C2\C=Nc3ccc(Br)cc32)c(=O)n(C)c1=O,4%,-18%,-2%,-1%,.
C=C(C)CSc1nnc([C@@H](N)Cc2ccccc2)o1,-26%,13%,-1%,?,8%
CCN(CC)C(=O)c1ccc2c(c1)C1C=CCC1C(C(=O)O)N2 (centres undefined),-3%,-14%,?,-36%,.
O=C(c1ccc2c3c(cccc13)CC2)C1CCCN(Cc2ncc[nH]2)C1 (centres undefined),-5%,?,?,-43%,9%
COc1ccc(C(=O)N2Cc3cnnn3-c3ccccc3C2C#N)cc1 (centres undefined),.,-12%,-14%,.,.
OCCN1C2CCC1CC(O)(c1ccc(F)cc1)C2 (centres undefined),-6%,1%,-4%,-1%,-1%
CNC(C)[C@H](O)c1ccccc1 (some centres undefined),-8%,-5%,-11%,-11%,6%[56.1 µM]
Cc1ccc2c(c1)C1CN(C)CCC1N2C(=O)/C=C/c1ccc2c(c1)OCO2 (centres undefined),2%,5%,-23%,28%,3%
NC(=O)c1ccc(NC(=O)c2cccn(Cc3ccccc3)c2=O)cc1,.,-4%,?,.,0%
COC1=CC(=O)[C@]2(C=C1OC)OC[C@@H]1Oc3c(ccc4c3C=CC(C)(C)O4)C(=O)[C@@H]12,.,0.29µM*,0.21µM*,.,-5%
CC[C@H](C)[C@H](NC(=O)[C@H](CCCN=C(N)N)NC(=O)[C@H](CCCN=C(N)N)NC(=O)[C@H](CC(C)C)NC(=O)[C@H](Cc1ccccc1)NC(=O)CNC(=O)CNC(=O)[C@@H](N)Cc1ccc(O)cc1)C(=O)N[C@@H](CCCN=C(N)N)C(=O)N1CCC[C@H]1C(=O)N[C@@H](CCCCN)C(=O)N[C@@H](CC(C)C)C(=O)N[C@@H](CCCCN)C(=O)O,-20%,8%[4.12 µM],2%[4.12 µM],13%,10%
C=CCn1c(O)c(C(CC)=Nc2cccc(C(=O)O)c2)c(=O)[nH]c1=O,5%,-1%,-9%,-3%,.
CCCNC(=O)N1[C@H]2CC[C@@H]1C(C(=O)OC)=C(c1ccc(F)cc1OCc1ccccc1)C2,.,?,?,.,0%
COc1ccc(C(=O)C2CCCN(Cc3ccon3)C2)c(OC)c1 (centres undefined),7%,?,?,-3%,.
C=CCc1c(C)[nH]c(=S)c(C#N)c1C,?,?,?,6.3µM*,3%
CCOc1ccc(-n2c(O)c(C=NCCN(CC)CC)c(=O)[nH]c2=O)cc1,.,-1%,12%,-19%[0.365 µM],-1%
SMILES,VP16 counter,DT40 TDP1 CPT,TDP1 cell noCPT,RORgamma inh,TDP1 block
CCCOc1ccc(C2SCC(=O)Nc3c2c(C)nn3-c2cccc(C)c2)cc1OC (centres undefined),.,16µM*,21µM*,.,3%
COc1ccc(OCC(=O)N2CCN(Cc3cc(=O)n4nc(-c5ccc(OC)cc5)sc4n3)CC2)cc1,.,15µM*,21µM*,.,5%
CC(NCc1ccc(Cl)cc1)C(O)c1ccccc1 (centres undefined),-1%,1%,-14%,-9%,1%
CC1CC(C)CC(C)C(O)C(C#N)=CC=CCC(C2CCCC2C(=O)O)OC(=O)CC(O)C(C)C1 (centres undefined),.,0.0082µM*,0.1µM*,.,.
Cc1nn(-c2nccs2)c2c1C(=O)CC(C)(C)C2Br (centres undefined),.,?,16µM*,.,.
O=c1[nH]c2ccccc2n1C1CCN(C(c2nnnn2-c2ccc3c(c2)OCCO3)C2CC2)CC1 (centres undefined),.,13µM*,7.3µM*,.,.
Nc1c(C(=O)NCCN2CCOCC2)c2nc3ccccc3nc2n1Cc1ccccc1,-13%,?,23µM*,-1%,1%
CN1C(=O)C(=Cc2ccc(N3CCCCCC3)o2)C(=O)N(C)C1=S,-13%,?,23µM*,41%,5%
O=C1Nc2ccccc2/C1=C/c1cnc[nH]1,-4%,?,18µM*,?,7%
COC(=O)[C@@]1(O)C[C@@H]2O[C@@]1(C)n1c3ccccc3c3c4c(c5c6ccccc6n2c5c31)C(=O)NC4,?,.,.,-17%,3%
Cc1cccn2c(=O)c(/C=C(\C#N)c3nc4ccccc4s3)c(Oc3ccc(F)cc3)nc12,.,?,21µM*,.,-8%
O=C1c2ccccc2-n2nncc2C2c3cc(Br)ccc3CCN12 (centres undefined),.,?,-20%,.,.
CN1CC(C(=O)c2ccc(Cl)cc2)C(c2ccc(N(C)C)cc2)C1 (centres undefined),-2%[10 µM],21µM*,?,-21%,5%
CN(C)C(=O)Oc1ccc2nnc3ccnn3c2c1,21%,-5%,?,-18%,.
